Her2 expr inh: Her2 kinase expression inhibition | P04626 | SKBR-3 HER2 protein level, AlphaScreen, 18-24 h; active compounds read low | HER2 level % of control, % at 10 µM | hit rate 0.69% among 65,000;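 active = HER2 level under 5% of the carrier-only control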;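 note: 100% = DMSO carrier and 0% = 500 nM PU-H71 HSP90 inhibitor; lower value means stronger loss of Her2 protein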
FXIa mix inh: inhibitors of human coagulation factor XIa, pooled mixtures; P03951; purified FXIa, fluorogenic substrate; inhibition, % at 5 µM; hit rate 0.19% among 62,000; AID 680;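 note: each value is inhibition by a whole ten-compound pool holding the compound; 0% = enzyme with no mixture and 100% = wells lacking enzyme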
M1 antagonist: blocks the rat M1 muscarinic receptor response to acetylcholine; P08482; CHO-M1 cells, Fluo-4 calcium, ACh EC80 antagonist mode; active compounds read low; B-score at 10 µM; hit rate 3.4% among 64,000; AID 628;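 active = calcium fluorescence response, raw or row-and-column corrected B-score, differing from the plate sample mean either way at a set confidence level, mostly lower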
Target sequence (P08482 whole entry, looked up): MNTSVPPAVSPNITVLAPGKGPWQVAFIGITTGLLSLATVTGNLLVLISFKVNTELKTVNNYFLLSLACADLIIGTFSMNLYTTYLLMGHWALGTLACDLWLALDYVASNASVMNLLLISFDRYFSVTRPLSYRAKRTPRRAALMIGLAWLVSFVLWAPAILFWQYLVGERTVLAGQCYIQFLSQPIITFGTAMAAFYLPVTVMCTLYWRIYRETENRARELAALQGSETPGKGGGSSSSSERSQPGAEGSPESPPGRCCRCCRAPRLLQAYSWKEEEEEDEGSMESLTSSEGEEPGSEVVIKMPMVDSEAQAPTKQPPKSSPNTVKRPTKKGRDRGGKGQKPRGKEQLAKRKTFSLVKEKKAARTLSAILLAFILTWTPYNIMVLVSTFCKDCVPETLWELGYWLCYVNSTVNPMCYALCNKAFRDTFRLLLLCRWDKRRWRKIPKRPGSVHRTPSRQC
JNK3 inh: blocks human JNK3 kinase activity | inhibition, % at 8 µM | purified JNK3 kinase activity, HTS | hit rate 0.61% among 60,000; in the data active = inhibition above about 17%;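 note: 0% = DMSO and 100% = reference inhibitor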
FXIIa inh mix: factor XIIa (human) inhibition, mixture screen; P00748; purified FXIIa, fluorogenic substrate, pooled mixtures; inhibition, % at 5 µM; hit rate 0.2% among 62,000;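 note: 0% = enzyme without compound and 100% = no enzyme blank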
M1 agonist: agonists of M1 muscarinic receptor; CHO-M1 cells, Fluo-4 calcium fluorescence, agonist mode; active compounds read high; B-score at 10 µM; hit rate 3% among 64,000; AID 626;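 active = fluorescence rise, raw or as B-score row- and column-corrected plate score, outside the 99.7% band of its plate's samples, either direction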
* hit, by the source's call. Rows were chosen to be rich in hits. Some 6.9% of all compounds tested hit in one or more screens of this group. Cut-off read from the data, not from the text of the source, unless noted: active = inhibition above about 20% (passing the limit was not always enough); inactive = the rest.

O=C(OCCCN1C(=O)c2ccccc2C1=O)c1ccco1 was read as Her2 expr inh 92, FXIa mix inh -2, M1 antagonist -0.58, JNK3 inh -1, FXIIa inh mix -14 and M1 agonist -0.76.
For O=C1OCCC1Sc1nc(-c2ccccc2)cs1 (stereo not given) the results were Her2 expr inh 104, FXIa mix inh 7, M1 antagonist 0.091, JNK3 inh -5, FXIIa inh mix 5 and M1 agonist -0.068.
COc1ccc(CN(C#N)c2nc(SC)nc(N(C)C)n2)cc1 was read as Her2 expr inh 179, M1 antagonist 0.19, JNK3 inh 2 and M1 agonist -0.1.
`O=S(=O)(c1cc(Cl)ccc1Cl)n1nnc2ccccc21` gave Her2 expr inh 101, FXIa mix inh 0, M1 antagonist -0.24, JNK3 inh 2, FXIIa inh mix -2 and M1 agonist 0.18.
Screening CN(C)CC(C(=O)c1ccccc1)c1ccccc1 (stereo not given) returned Her2 expr inh -55*, FXIa mix inh 2, M1 antagonist -1.6, JNK3 inh 5, FXIIa inh mix -1 and M1 agonist 0.65.
For CCOc1cc(C(=O)Nc2ccc(S(=O)(=O)Nc3cc(C)on3)cc2)cc(OCC)c1OCC the results were Her2 expr inh 89, FXIa mix inh 2, M1 antagonist 1.4, JNK3 inh -2, FXIIa inh mix 3 and M1 agonist -3.5*.
`COC(=O)c1ccccc1NC(=O)NCc1cccnc1` gave Her2 expr inh 107, FXIa mix inh 1, M1 antagonist -0.041, JNK3 inh 24*, FXIIa inh mix 1 and M1 agonist -0.82.
For CCCCC(CC)C(=O)NCCCN1CCN(CCCNC(=O)C(CC)CCCC)CC1 (stereo not given) the results were Her2 expr inh 96, FXIa mix inh -1, M1 antagonist -0.093, JNK3 inh 3, FXIIa inh mix 5 and M1 agonist 1.9.
Screening Cc1ccc2cc(CN(Cc3ccco3)C(=O)NCc3ccccc3)c(=O)[nH]c2c1C returned Her2 expr inh 105, FXIa mix inh 1, M1 antagonist -0.04, JNK3 inh -2, FXIIa inh mix 3 and M1 agonist -0.025.
For Cc1ccc(S(=O)(=O)N2CCCCC2)cc1C(=O)Nc1ncn[nH]1 the results were Her2 expr inh 104, FXIa mix inh 3, M1 antagonist -0.22, JNK3 inh 1, FXIIa inh mix 9 and M1 agonist 0.092.
Screening O=C(C1CCCN(S(=O)(=O)c2cccc3cccnc23)C1)N1CCN(c2ccccc2F)CC1 (stereo not given) returned Her2 expr inh 82, FXIa mix inh 1, M1 antagonist -1.4, JNK3 inh -6, FXIIa inh mix -20 and M1 agonist 3.9.
`Cn1c(Cn2c(=O)sc3ccccc32)nnc1SCC(=O)N1CCOCC1` gave Her2 expr inh 89, FXIa mix inh 0, M1 antagonist 0.033, JNK3 inh 0, FXIIa inh mix 8 and M1 agonist -0.0082.
For COc1ccc(OC)c(S(=O)(=O)Nc2cnc3ccccc3c2)c1 the results were Her2 expr inh 106, FXIa mix inh 9, M1 antagonist -0.36, JNK3 inh 0, FXIIa inh mix 8 and M1 agonist 0.0099.
Screening Cc1[nH]c(=O)[nH]c1C(=O)CCCCC(=O)OCC(=O)Nc1ccccn1 returned Her2 expr inh 61, FXIa mix inh 6, M1 antagonist -0.024, JNK3 inh 43*, FXIIa inh mix -9 and M1 agonist 1.2.
`CCN(CC)S(=O)(=O)c1cccc(-c2nnc(SCC(=O)c3cc(C)n(C4CC4)c3C)o2)c1` gave Her2 expr inh 74, FXIa mix inh 6, M1 antagonist -0.61, JNK3 inh -4, FXIIa inh mix 2 and M1 agonist 3.2*.
CCOC(=O)N1CCC(N2C(=O)c3ccccc3C2Nc2ccc(Cl)cn2)CC1 (stereo not given) was read as Her2 expr inh 94, FXIa mix inh 7, M1 antagonist -0.0045, JNK3 inh 3, FXIIa inh mix -1 and M1 agonist 0.92.
CCOC(=O)CC(=O)CSc1ncnc2c1oc1ccccc12 was read as Her2 expr inh 98, FXIa mix inh -3, M1 antagonist 0.53, JNK3 inh 42*, FXIIa inh mix 9 and M1 agonist -0.052.
For CCOc1ccc2nc(N3CCC(C(=O)N4CCN(c5ncccn5)CC4)CC3)sc2c1 the results were Her2 expr inh 100, FXIa mix inh 8, M1 antagonist 0.31, JNK3 inh -2, FXIIa inh mix 6 and M1 agonist -0.52.
COc1ccc(CNC(=O)c2cnn3c(C(F)F)cc(C)nc23)cc1OC was read as Her2 expr inh 87, FXIa mix inh 5, M1 antagonist -0.72, JNK3 inh 24*, FXIIa inh mix 0 and M1 agonist -2.7.
For O=C(CN1CCCCC1)Nc1ccc(S(=O)(=O)N2CCCCCC2)cc1 the results were Her2 expr inh 99, FXIa mix inh 39, M1 antagonist -1.5, JNK3 inh -5, FXIIa inh mix 6 and M1 agonist 0.018.
c1ccc(-c2n[nH]c3c2CCC3)cc1 was read as Her2 expr inh 97, FXIa mix inh 0, M1 antagonist -0.5, JNK3 inh 18*, FXIIa inh mix 10 and M1 agonist 0.36.
`C=CCn1cnc2c(c1=O)c1nc3ccccc3nc1n2/N=C/c1ccccn1` gave Her2 expr inh 122, FXIa mix inh 2, M1 antagonist -4.1*, JNK3 inh 2, FXIIa inh mix -20 and M1 agonist 8.1*.
CC1Oc2ccccc2N(CC(=O)Nc2ccc3c(c2)OCCO3)C1=O (stereo not given) was read as Her2 expr inh 103, FXIa mix inh 21*, M1 antagonist 0.27, JNK3 inh -8, FXIIa inh mix 4 and M1 agonist 0.093.
For Cc1ccc(C(=O)Nc2cccc(C(=O)O)c2)cc1S(=O)(=O)N1CCCCC1 the results were Her2 expr inh 97, FXIa mix inh 6, M1 antagonist 1.2, JNK3 inh 5, FXIIa inh mix -16 and M1 agonist 0.
`O=C1CCCc2nn(-c3ccccc3)c(-c3ccncc3)c21` gave Her2 expr inh 82, FXIa mix inh 3, M1 antagonist -1.4, JNK3 inh 30*, FXIIa inh mix -9 and M1 agonist 0.14.
For C=CS(=O)(=O)c1ccc(Oc2ccc(S(=O)(=O)C=C)cc2)cc1 the results were Her2 expr inh -22*, FXIa mix inh 9, M1 antagonist 0.51, JNK3 inh 8, FXIIa inh mix 4 and M1 agonist -1.1.
For COc1ccc(CSc2nnnn2Cc2ccccc2)cc1OC the results were Her2 expr inh -0.9*, FXIa mix inh -25, M1 antagonist 0.96, JNK3 inh -3, FXIIa inh mix 2 and M1 agonist -0.088.
Cn1nnnc1Sc1ncnc2scc(-c3ccc(F)cc3)c12 was read as Her2 expr inh -11*, FXIa mix inh 6, M1 antagonist -0.41, JNK3 inh -3, FXIIa inh mix -3 and M1 agonist -0.7.

Compound activity from PubChem BioAssay.
